# In PubChem BioAssay (EPA / NIEHS):
# Several values for one entry are separate records, joined by “and”; a condition that tells them apart may be missing. Identical values can stand only once. Records with an inconclusive call do not appear. The source holds several records for some structures; these can differ, active in one and inactive in another. Activity calls are given as the source filed them. How the source made its calls: active means hit-call score of the fitted dose curve at least 0.9, where 1 is the maximum; inconclusive means response in the unintended direction; inactive means score below 0.9.
# Target: human Norepinephrine Transporter (NET), SLC6A2 (gene 6530) (UniProt P23975)
# Sequence (P23975 whole entry, looked up): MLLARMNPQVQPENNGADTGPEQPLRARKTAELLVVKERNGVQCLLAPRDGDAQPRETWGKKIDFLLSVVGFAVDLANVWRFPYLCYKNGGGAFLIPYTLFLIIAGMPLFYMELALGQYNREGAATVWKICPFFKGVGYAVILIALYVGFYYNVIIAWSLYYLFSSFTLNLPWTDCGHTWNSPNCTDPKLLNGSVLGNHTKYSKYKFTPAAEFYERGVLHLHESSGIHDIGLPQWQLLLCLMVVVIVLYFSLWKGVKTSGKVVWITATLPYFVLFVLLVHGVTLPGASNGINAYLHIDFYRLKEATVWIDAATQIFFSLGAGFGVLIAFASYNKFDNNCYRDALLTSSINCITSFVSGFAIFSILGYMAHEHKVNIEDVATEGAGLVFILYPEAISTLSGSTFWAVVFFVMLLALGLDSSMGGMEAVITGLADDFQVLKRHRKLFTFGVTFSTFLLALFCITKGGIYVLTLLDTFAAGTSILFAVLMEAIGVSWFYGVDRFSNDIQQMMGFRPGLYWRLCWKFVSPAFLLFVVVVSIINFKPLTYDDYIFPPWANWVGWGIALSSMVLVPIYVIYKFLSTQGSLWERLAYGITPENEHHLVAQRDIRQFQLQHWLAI
# Assay: NVS_TR_hNET: NovaScreen (NVS) Transporter Assay for human Norepinephrine Transporter (NET) (AID 2283377);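 further: cell-free membrane protein extracted from CHO cells expressing human NET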
# Experimental: NVS_TR_hNET is a biochemical, single-readout assay that uses extracted gene-proteins from CHO in a cell-free assay. Measurements were taken 1 hour after chemical dosing in a 96-well plate.NVS_TR_hNET is one of one assay component(s) measured or calculated from the NVS_TR_hNET assay. It is designed to make measurements of radioligand binding, a form of binding reporter, as detected with scintillation counting signals by Filter-based radiodetection technology.Data from the assay component NVS_TR_hNET was analyzed into 1 assay endpoint. This assay endpoint, NVS_TR_hNET, was analyzed in the positive analysis fitting direction relative to DMSO as the negative control and baseline of activity. Using a type of binding reporter, loss-of-signal activity can be used to understand changes in the binding as they relate to the gene SLC6A2. Furthermore, this assay endpoint can be referred to as a primary readout, because the performed assay has only produced 1 assay endpoint. To generalize the intended target to other relatable targets, this assay endpoint is annotated to the transporter intended target family, where the subfamily is neurotransmitter transporter.
# Binding assays used specific radioligands (tritiated, iodinated) with non-radioactive competitive displacement ligands in agonist or antagonist protocols (as indicated) and various reference compounds and inhibitors to titrate specific binding to receptors and transporters. Most enzyme assays (CYPs, kinases, phosphatases, proteases, HDACs) used recombinant protein and specific substrates (fluorescence mostly, some colorimetric and radioactive) and inhibitors, followed by a biochemical separation of substrate and product. All assays for the biochemical HTS were initially run in duplicate at a single concentration (10 uM for CYP450 assays and 25 uM for all others). […] Each assay was run with positive and negative controls, and concurrent controls on every plate. The follow-up (secondary) screen tested active chemical-pairs in concentration series, as well as a few additional assays not tested in the primary screen, some selected negative inactives, and several cases re-run in the concentration series for confirmatory purposes.
Structure (SMILES),AC50,outcome
Clc1ccc2c(Cl)ccnc2c1,25 µM (active),
Clc1ccc(Nc2nnc(Cc3ccncc3)c3ccccc23)cc1,0.898 µM (active),
O=C1OC2(c3ccccc31)c1cc(I)c(O)c(I)c1Oc1c2cc(I)c(O)c1I,0.566 µM (active),
Oc1cccc2c(O)cccc12,,inactive
CC(O)COc1ccccc1 (configuration not stated),,inactive
N=C(N)c1ccc(OCCCCCOc2ccc(C(=N)N)cc2)cc1,0.725 µM (active),
NC(=NCCCCCCN=C(N)/N=C(\N)Nc1ccc(Cl)cc1)/N=C(\N)Nc1ccc(Cl)cc1,0.356 µM (active),
C=Cc1ccc(O)c(OC)c1,19.1 µM (active),
c1ccc2c(c1)CCC2,,inactive
CN(Cc1cnc2nc(N)nc(N)c2n1)c1ccc(C(=O)N[C@@H](CCC(=O)O)C(=O)O)cc1,,inactive
CN(C)c1ccc(C(=C2C=CC(=[N+](C)C)C=C2)c2ccccc2)cc1,18.3 µM (active) and 5.15 µM (active),
CC(C)(C)c1ccc(O)c(O)c1,18.4 µM (active),inactive
Oc1cc2ccccc2cc1O,,inactive
CCCCCCCCCCCCCCCCCC[N+](C)(C)Cc1ccccc1,2.49 µM (active),
CCCCCc1ccc(O)cc1,14.6 µM (active),
CCCCCCCCCCCCCCC,,inactive
